Tg IFNy HTS – T. gondii growth inhibition with IFN-gamma, primary screen, cell-based. Toxoplasma gondii growth in IFN-gamma-treated host cells; active compounds read low. actives 3.8% (n = 69,000). activity change, negative = inhibition, % (test concentration not listed); in the data active = activity change below about -70%, passing the limit was not always enough;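 also: host cells are HeLa cells infected with Toxoplasma gondii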
A number is an active result; i = inactive; ! = not active in a repeat. This excerpt belongs to a sample that is enriched for hits.

SMILES | Tg IFNy HTS
Cc1oc(-c2cccc(Cl)c2)nc1CN(C)S(=O)(=O)c1ccc(F)cc1 | i
CC(C)CN(Cc1cnn(C)c1)C(=O)CC1NC(=O)c2ccccc21 (configuration not stated) | i
CSc1nnc(SCc2nc(-c3ccc(Cl)c(Cl)c3)cs2)s1 | i
CCN(CC)CCCNC(=O)c1ccc2ccc(N3CCC(C)CC3)n2c1 | i
CC(C)c1cc(C(=O)N2CCCn3nc(C(=O)NC4CC4)cc3C2)on1 | i
Cc1cnc(C)c(-c2cc(O)c3c(c2)CN(C(=O)c2occc2C)CCO3)n1 | i
c1ccc(CNc2ncc(CN3CCC4(CCOCC4)CC3)cn2)cc1 | i
COc1ccc(-c2ccccc2[C@H]2[C@@H](CO)N(C(=O)NC3CCCCC3)[C@H]2C#N)cc1 | -72
COc1ccccc1NC(=O)Nc1ccc(-c2nc(-c3ccc(C)cc3)co2)cc1 | -77
COc1ccc(CN2C(=O)N(CC(C)C)C3(CCN(C/C=C/c4ccco4)CC3)C2=O)cc1 | i
O=C(C[C@@H]1CC[C@@H](NC(=O)C2CC2)[C@H](CO)O1)Nc1ccccc1 | i
Cc1cc(C)n(-c2nnc(-c3ccccc3)c(-c3ccccc3)c2-c2ccccc2)n1 | i
Cc1nc(-c2ccc(F)cc2)sc1-c1ccc(SCc2ccc(C(F)(F)F)cc2)nn1 | i
CC1CCN(S(=O)(=O)c2ccc3c(ccc(=O)n3CC(=O)NCc3ccc(Cl)cc3)c2)CC1 | i
Cc1cc(C)n(-c2ccc(C(=O)Nc3nnc(CCc4ccccc4)s3)cc2)n1 | i
COc1cc(-c2nc3ccccc3n2C)cc(OC)c1OC | i
N#CNC1=NCN(CCCN2CCOCC2)CN1 | i
C1=C(CCNc2nc(-c3nnc(-c4ccccc4)o3)nc3ccccc23)CCCC1 | -99
CN1C(=O)c2cc(NC(=O)Cc3cccs3)ccc2OC[C@H]2O[C@H](CC(=O)NCc3ccc(-c4ccccc4)cc3)CC[C@@H]21 | -85
O=C1CN(S(=O)(=O)c2cccc(F)c2)C[C@@H]2[C@H](c3ccc(C4=CCCC4)cc3)[C@H](CO)N12 | i
CCC1OC(=O)[C@H](C)C(=O)[C@H](C)[C@@H](OC2O[C@H](C)C[C@H](N(C)C)[C@H]2O)[C@](C)(OC)C[C@@H](C)C(=O)[C@@H](C)[C@@H]2N(CCCCn3cnc(-c4cccnc4)c3)C(=O)O[C@]12C (some centres not stated) | i
C[C@H](O)CNC(=O)c1cc(Cn2ccc3ccccc32)[nH]n1 | i
Cc1cnc(N2Cc3nccn3CC(Cn3ncccc3=O)C2)nc1 (configuration not stated) | i
CC(C)c1nccn1-c1ccc(NC(=O)CCCn2ccnc2)cc1 | i
Cc1ccc(C(=O)N2CCC3(CC2)Nc2ccccc2-n2cccc23)cc1F | i
SMILES | Tg IFNy HTS
CC1CNC(=O)CCN1Cc1ccc(S(C)(=O)=O)cc1 (configuration not stated) | i
Cc1occc1C(=O)N1CCC2(CC(Nc3ncccc3F)CO2)C1 (configuration not stated) | i
CCCCCOc1ccc(C(=O)c2ccccc2)cc1 | i
COc1cccc(C#Cc2ccc3c(c2)O[C@H](CN(C)C(=O)CN2CCOCC2)[C@H](C)CN([C@H](C)CO)S3(=O)=O)c1 | i
Cc1cccc(-c2nc(Cn3nnc(-c4nc(-c5ccncc5)no4)c3C)c(C)o2)c1 | i
O=C(NCCc1csc(-c2ccc(Cl)cc2)n1)c1cccs1 | -79
Cc1c(C(=O)CSc2ccc(Cl)cc2)sc2ccc(Cl)cc12 | i
O=C(Nc1ccc(Cl)cc1)OCc1cccc(COC(=O)Nc2ccc(Cl)cc2)n1 | -98
CCN1C(=O)CCc2cc(NC(=O)C3CCCC3)ccc21 | i
CCC1=NOC(Cn2cnc(-c3ccccc3)c2CCn2nc(C)cc2C)C1 (configuration not stated) | i
NC1(C(=O)N[C@@H](CCO)c2ccc(Cl)cc2)CCN(c2ncnc3[nH]ccc23)CC1 | i
C[C@@H]1CN([C@H](C)CO)C(=O)c2cccc(NC(=O)c3nc4ccccc4s3)c2O[C@@H]1CN(C)C(=O)Nc1ccc2c(c1)OCO2 | i
O=c1sc2ccccc2n1Cc1nnc(-c2ccccc2Cl)o1 | i
CCOC(=O)c1c(NC(C)=O)sc2c1CCCC2 | i
Cc1cnn(Cc2nc(-c3ccc(NC(=O)CCc4ccccc4)cc3)oc2C)c1 | -83.7
CC(C)CS(=O)(=O)N1C[C@H]2C[C@H](C(=O)N3CCOCC3)[C@@H](C1)O2 | i
O=C(CN1CCN(C(=O)N2CCCCC2)CC1)Nc1cc(Cl)ccc1Cl | i
O=C(CSc1nnc(Cc2ccccc2)n1Cc1ccccc1)N1CCCC1 | i
COC(=O)c1c(NCc2cccs2)c2cccc(Cl)c2[nH]c1=O | i
NCCC(=O)N1c2ccccc2Sc2ccccc21 | i
CCc1csc(CNC2CCC3(CCNCC3)CC2)n1 | -76
CC(=O)C1C(=O)[C@@H]2[C@H]3c4c[nH]c5cccc(c45)C[C@H]3C(C)(C)N2C1=O (some centres not stated) | -81.3!
COc1ccc(C2(C(=O)N3CCCC(N(C)C)CC3)CCCC2)cc1 (configuration not stated) | i
CC(=O)C1(O)Cc2c(O)c3c(c(O)c2C(OC2CC(N)C(O)C(C)O2)C1)C(=O)c1c(O)cccc1C3=O (configuration not stated) | -79
O=C(O)c1cccnc1CN1CCc2c([nH]c3ccccc23)C1 | i
SMILES | Tg IFNy HTS
COc1ccc(COc2cc3oc(=O)c4cc(C(C)O)ccc4c3cc2OC)cc1 (configuration not stated) | i
COC(=O)C1=C(C)NC(C)=C(C(=O)OCCCN2CCC(c3ccccc3)(c3ccccc3)CC2)[C@H]1c1cccc([N+](=O)[O-])c1 | -71!
CC(C)S(=O)(=O)c1cscc1NC(=O)Nc1ccccc1 | i
C[C@@H]1CN([C@@H](C)CO)C(=O)c2cc(NC(=O)Nc3ccccc3)ccc2O[C@@H](C)CCCCO[C@H]1CN(C)C(=O)Nc1ccccc1 | i
Cc1cc(-c2ccnc3c2ccn3C)c(=O)[nH]c1C | i
CCOC(=O)c1c(NC(=O)c2ccccc2)sc(C(=O)Nc2ccccc2)c1C | i
COCCN1CCOCC2(CCCN(C(=O)c3ccn(C)n3)C2)C1 (configuration not stated) | i
O=C(c1ccccc1N=Nc1c(O)[nH]c(=O)[nH]c1=O)N1CCOCC1 | i
Cc1nc(-c2cc(S(=O)(=O)N3CCCCC3C)c(C)s2)sc1C (configuration not stated) | i
Cc1oc(-c2ccc(Cl)cc2)nc1CN1CCCC(C(=O)NC2CCCCCC2)C1 (configuration not stated) | -99
COc1ccc(CN(C)C[C@@H]2OCc3cnnn3CCCC(=O)N([C@@H](C)CO)C[C@@H]2C)cc1 | i
COc1ccc(Cn2c(-c3cc(C)nn3C)n[nH]c2=O)cc1 | i
COc1ccc(CN2CCCC(c3nnc(SC)n3C)C2)cc1 (configuration not stated) | i
CCOc1ccccc1-c1ccccc1NC(=O)c1ccc(-n2nc(C)cc2C)cc1 | -101.4
O=C(/C=C/c1ccc(Cl)cc1)NCCc1ccccc1 | i
Cn1ccnc1CN1CCCC2(COCCN(c3ncccc3F)C2)C1 (configuration not stated) | i
O=C(c1c(F)cccc1F)N1CCOC(c2ccc(Cl)cc2)C1 (configuration not stated) | -79
Cc1ccc(C(=O)N2CCC3(CCN3Cc3cnn(C)c3)C2)cc1 (configuration not stated) | i
CSc1cccc(CN(C)C(=O)c2ncn[nH]2)c1 | i
CC(Cn1cncn1)NCc1n[nH]c2c1CCC2 (configuration not stated) | i
Cc1cccc(C)c1NC(=O)c1cccc(CN(C)C(C)C(=O)N(C)C)c1 (configuration not stated) | i
CCOC(=O)c1sc2sc(-c3ccn[nH]3)c(C)c2c1C | -109.6
NCCCCCCNS(=O)(=O)c1cccc2ccccc12 | i
Cc1ccc(CNC(=O)c2nnn(Cc3nc(-c4ccc(C)cc4)oc3C)c2C)cc1 | -94.1
COc1ccc(C(=O)Nc2ccc(-c3nc(Cn4nc(C)cc4C)c(C)o3)cc2)cc1 | -92
